We go through 21 molecules from PubChem BioAssay (NCATS).

“And” between values parts separate entries of the source, which are not always exact repeats. Equal entries are not always repeated. Inconclusive results are not listed. Values without a mark were called inactive. The source made the active and inactive calls. Calls follow the shape of the dose curve; as a rule, active = well fitted curve in the direction sought with a large enough effect; inconclusive = small, poorly fitted or top-dose-only effect, or another doubt; inactive = no such curve, though single readings can be large; an effect the other way counts as inactive or inconclusive.

A short description of experiment [1]: Quantitative highthroughput screen to assess conditional lethalithy of NOMO1 cells grown in RPMI1640 with untreated serum (RPMI+s) (AID 1963876). Also: nearly all actives have a fitted effect of over 35% in size.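 As to viability: 100% = DMSO wells and 0% = empty wells without cells.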 An outline of the steps:
(§1)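 Each medium arm—HPLM with 10% dialyzed FBS, or RPMI1640 with 5 mM glucose and 10% untreated or dialyzed FBS—was screened against an 11-point, 3-fold compound titration for 48 h at 37 °C, with CellTiter-Glo luminescence as endpoint.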

Experiment [2] in a line: Quantitative highthroughput screen to assess conditional lethalithy of NOMO1 cells grown in RPMI1640 with dialyzed fetal bovine serum (RPMI+ds) (AID 1963877). Also: nearly all actives have a fitted effect of over 30% in size.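 As to viability: series mostly up to about 46 µM; 100% = DMSO control wells and 0% = empty wells.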 An outline of the steps: as §1
A short description of experiment [3]: Quantitative highthroughput screen to assess conditional lethalithy of NOMO1 cells grown in Human Plasma-Like Medium with dialyzed fetal bovine serum (HPLM+ds) (AID 1963878). Also: nearly all actives have a fitted effect of over 35% in size.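 As to viability: 100% = DMSO wells and 0% = empty wells on each plate.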 In short, it runs like this:
as §1

Experiment [4] is described as follows: Quantitative highthroughput screen to assess conditional lethalithy of P12 Ichikawa cells grown in Human Plasma-Like Medium with dialyzed fetal bovine serum (HPLM+ds) (AID 1963879). Also: nearly all actives have a fitted effect of over 35% in size. As to viability: series mostly up to about 46 µM. Conditions: Potency: viability. An outline of the steps: as §1
Experiment [5] can be described thus: Quantitative highthroughput screen to assess conditional lethalithy of P12 Ichikawa cells grown in RPMI1640 with dialyzed fetal bovine serum (RPMI+ds) (AID 1963880). Also: nearly all actives have a fitted effect of over 35% in size.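 As to viability: 100% = DMSO wells and 0% = empty wells on each plate.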 The note with it: Potency: P12-Ichikawa viability. An outline of the steps:
as §1

Experiment [6] in a line: Quantitative highthroughput screen to assess conditional lethalithy of P12 Ichikawa cells grown in RPMI1640 with untreated serum (RPMI+s) (AID 1963881). Also: nearly all actives have a fitted effect of over 35% in size.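 As to viability: series mostly up to about 46 µM; 100% = DMSO wells and 0% = empty wells without cells.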 Conditions: Potency: viability. In short, it runs like this: as §1
Experiment [7] can be described thus: Cellular viability qHTS for adrenocortical cancer (ACC) cell line SW-13 (AID 1963989). Also: nearly all actives have a fitted effect of over 65% in size.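 As to activity (max response): cells grown in serum-free medium with ITS supplement; % is scaled to controls: 0 for no effect and ±100 for the full control effect.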 The note with it: SW-13 ACC cells viability, CellTiter-Glo, 48 h; activity (max response): hits give low values. In short, it runs like this:
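Compound titrations (up to 46 uM final, in DMSO) were applied to SW-13 cells for 48 h at 37C/5% CO2. Reading used CellTiter-Glo after 20 min at room temperature; fitted curves yielded IC50 and efficacy.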
(In qHTS, concentration-response curves come from the screen itself.)

Experiment [8] is described as follows: Quantitative highthroughput screen to assess conditional lethalithy of SEM cells grown in Human Plasma-Like Medium with dialyzed fetal bovine serum (HPLM+ds) (AID 1963882). Also: nearly all actives have a fitted effect of over 35% in size. As to viability: series mostly up to about 46 µM. In short, it runs like this: as §1
The nature of experiment [9]: Quantitative highthroughput screen to assess conditional lethalithy of SEM cells grown in RPMI1640 with unreated serum (RPMI+s) (AID 1963883). Also: nearly all actives have a fitted effect of over 35% in size.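 As to viability: 100% = DMSO wells and 0% = empty wells without cells.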 An outline of the steps: as §1
Experiment [10] can be described thus: Quantitative highthroughput screen to assess conditional lethalithy of SEM cells grown in RPMI1640 with dialyzed fetal bovine serum (RPMI+ds) (AID 1963884). Also: nearly all actives have a fitted effect of over 35% in size.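 As to viability: series mostly up to about 46 µM; 100% = DMSO control wells and 0% = empty wells without cells.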 In short, it runs like this:
as §1

Experiment [11] in a line: Cellular viability qHTS for adrenocortical cancer (ACC) cell line NCI-H295R (AID 1963990). Also: nearly all actives have a fitted effect of over 60% in size. An outline of the steps: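 Readout: CellTiter-Glo luminescence, 20 min RT. Exposure: 48 h, 37C/5% CO2. Cells: NCI-H295R, ITS-DMEM serum-free. Range: up to 46 uM. Analysis: 4PL fit, IC50 plus efficacy.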
Potency is read from the fitted curve at half-maximal effect.

As to `Cc1nn(C)c2c1C(c1ccc(C(F)(F)F)cc1)C(C#N)=C(N)O2` (stereo unspecified), the Potency entry in [1], in experiment [2], in [3], in experiment [4], in experiment [5] and in experiment [6] was “inactive” each time. Also, the activity (max response) in experiment [7] is -18.7%.
For `NC(=O)c1ccc(-c2nc(-c3ccc4c(c3)OCCO4)c(-c3ccccn3)[nH]2)cc1`, the Potency entry in experiment [1], in experiment [2], in experiment [3], in experiment [4], in experiment [5] and in experiment [8] was “inactive” in each case. The Potency result in experiment [9] and in experiment [10] was “inactive” in each case. Also, the activity (max response) in experiment [7] is -9.07%.
`Cc1oncc1C(=O)Nc1ccc(C(F)(F)F)cc1`: the Potency entry in experiment [1], in experiment [2], in [3], in experiment [4], in [6] and in [8] was “inactive” each time. Moreover, the Potency result in [9] and in experiment [11] was “inactive” throughout. Also, in [7], the activity (max response) is -12.3% and -17.5%.
`CCCCN1CCC(CNC(=O)c2c3n(c4ccccc24)CCCO3)CC1`: the Potency entry in experiment [1], in experiment [2], in experiment [3], in [9] and in experiment [10] was “inactive” in each case. The Potency in [4] was 18.7 µM (active); in experiment [6] it was 16.6 µM (active).
Turning to `Cc1cccc(N(C)C(=S)Oc2ccc3ccccc3c2)c1`, the Potency result in [1], in experiment [2], in experiment [3], in [4], in experiment [6] and in [8] was “inactive” in each case. Further, the Potency result in experiment [9] and in experiment [11] was “inactive” each time. Further, the activity (max response) in [7] was 2.38%.
Turning to `C[C@@H]1[C@H](O)[C@@H](C)C=CC=CC=CC=CC=CC=CC=C[C@H](O[C@@H]2O[C@H](C)[C@H](O)[C@H](N)[C@@H]2O)C[C@@H]2O[C@](O)(C[C@@H](O)C[C@@H](O)[C@H](O)CC[C@@H](O)C[C@@H](O)CC(=O)O[C@H]1C)C[C@H](O)[C@@H]2C(=O)O`, the Potency result in experiment [1], in experiment [2], in experiment [3], in experiment [4], in experiment [6] and in [8] was “inactive” each time. In addition, the Potency entry in experiment [9] and in [10] was “inactive” throughout.
With `CCCCCCCN(CC)CCCC(O)c1ccc(NS(C)(=O)=O)cc1` (stereo unspecified), the Potency entry in [1], in [2], in experiment [3] and in experiment [11] was “inactive” in each case. Further, the Potency in [4] was 13.2 µM (active); in experiment [5] it was 18.7 µM (active). The activity (max response) in experiment [7] is -11.3%.
In the case of `C=C1C(=CC=C2CCC[C@]3(C)[C@@H]([C@H](C)CCCC(C)(C)O)CC[C@@H]23)C[C@@H](O)C[C@@H]1O`, the Potency result in [1], in experiment [2], in experiment [3], in [4] and in experiment [8] was “inactive” each time.
Regarding `COc1ccc(-c2cc(=O)c3c(O)cc(O[C@@H]4O[C@H](CO[C@@H]5O[C@@H](C)[C@H](O)[C@@H](O)[C@@H]5O)[C@@H](O)[C@H](O)[C@@H]4O)cc3o2)cc1O`, the Potency entry in [1], in experiment [2], in experiment [3], in experiment [4], in [6] and in experiment [8] was “inactive” in each case. Besides, the Potency result in experiment [9] and in experiment [10] was “inactive” each time.
Take `O=C(C=Cc1c(C(=O)O)[nH]c2cc(Cl)cc(Cl)c12)Nc1ccccc1`: the Potency result in experiment [1], in experiment [2], in [3], in experiment [4] and in [6] was “inactive” throughout.
For `COc1cc2nc(-c3ccc(N4CCN(C)CC4)cc3)nc(NCCN3CCOCC3)c2cc1OC`, the Potency in [1] was 1.66 µM (active); in [2] it was 0.743 µM (active); in [3], 526 nM (active); in experiment [4], 5.26 µM (active); in experiment [6] it was 2.96 µM (active); in [8], 0.166 µM (active). The Potency in experiment [9] is 0.469 µM (active); in experiment [10] it was 372 nM (active); in experiment [7] it was 17.8 µM (active); in experiment [11] it was 3.55 µM (active).
For `C[C@@H]1[C@H](C)CC[C@]2(C(=O)O)CC[C@]3(C)C(=CC[C@@H]4[C@@]5(C)CC[C@H](O)C(C)(C)[C@H]5CC[C@]43C)[C@@H]12`, the Potency result in experiment [1], in experiment [2], in [3], in experiment [4], in experiment [6] and in experiment [8] was “inactive” each time.
As for `COc1cc(OC)cc(-c2ccc3ncc4ccc(=O)n(-c5ccc(N6CCNCC6)c(C(F)(F)F)c5)c4c3c2)c1`, the Potency entry in [1] was “inactive”. Also, the Potency in experiment [2] is 8.33 µM (active); in [3], 14800 nM (active); in [4], 10.5 µM (active); in experiment [8], 14.8 µM (active); in [9], 16.6 µM (active).
In the case of `CN1C(=O)C[C@H](C(=O)N[C@@H](Cc2cnc[nH]2)C(=O)N2CCC[C@@H]2C(N)=O)NC1=O`, the Potency entry in experiment [1], in experiment [2], in [3], in experiment [4], in [5] and in experiment [11] was “inactive” in each case.
Take `C[C@H](O)[C@@H]1C(=O)N2C(C(=O)O)=C(S[C@@H]3CN[C@H](CNS(N)(=O)=O)C3)[C@@H](C)[C@@H]12`: the Potency result in experiment [1], in [2], in [3], in experiment [4], in [6] and in experiment [8] was “inactive” in each case. Further, the Potency result in experiment [9], in [10] and in experiment [11] was “inactive” each time. The activity (max response) in [7] was 8.99%.
As to `Cn1cc(C=CC(=O)c2cccc(F)c2)cc1C=CC(=O)NO`, the Potency result in [1], in [2], in experiment [3], in [4], in [6] and in [8] was “inactive” in each case. The Potency result in experiment [9] was “inactive”.
In the case of `c1cc(CN2CCCNCCNCCCNCC2)ccc1CN1CCCNCCNCCCNCC1`, the Potency result in experiment [1], in experiment [2], in experiment [3], in [4], in [6] and in experiment [8] was “inactive” in each case. Further, the Potency entry in experiment [9], in [10] and in [11] was “inactive” each time. In addition, the activity (max response) in experiment [7] was -19.4%.
With `O=c1c(O)c(-c2ccc(O)cc2)oc2cc(O)cc(O)c12`, the Potency entry in experiment [1], in experiment [2], in experiment [3], in experiment [4], in experiment [5] and in experiment [8] was “inactive” in each case. The Potency entry in [11] was “inactive”. Further, the activity (max response) in [7] is -9.76%.
With `Cn1cc(C=C2C(=O)Nc3cccnc32)c2ccccc21`, the Potency in experiment [1] is 7.43 µM (active); in [2] it was 9.35 µM (active); in [4], 9.35 µM (active); in experiment [6] it was 23.5 µM (active). In experiment [3], the Potency result is “inactive”.
As to `NC(=O)c1cccc(N)c1`, the Potency result in experiment [1], in experiment [2], in experiment [3], in experiment [4], in experiment [6] and in [8] was “inactive” each time. For the same molecule, the Potency entry in experiment [11] was “inactive”. For the same molecule, the activity (max response) in [7] is -2.32%.
On to `O=C(c1ccc(F)c(F)c1Nc1ccc(I)cc1F)N1CC(O)([C@H]2CCCCN2)C1`, for which the Potency in experiment [1] is 0.743 µM (active); in [2], 0.743 µM (active); in experiment [3], 526 nM (active); in experiment [4], 8.33 µM (active); in [6], 8.33 µM (active). Also, the Potency result in experiment [8] was “inactive”.
